From PubChem BioAssay
MARV entry inh: Marburg virus entry inhibition | Marburg virus pseudotyped entry inhibition, cell reporter | Potency, µM (titrated, usually from 37.8 µM), without a hit: at the top dose activity change, negative = inhibition, actives largely listed as inhibitors | hit rate 1.8% among 300,000; calls by dose curve; tested in HEK293 cells; note: potency is the fitted concentration of half-maximal effect
HCV inhibitor: HCV inhibition; Potency, µM (highest dose often 41.8 µM), without a hit: at the highest dose activity change, negative = inhibition, usual class: inhibitors; hit rate 3.4% among 340,000; AID 651820; Huh7.5.1 HCVcc-Cre infection, luciferase reporter, 44 h; note: potency is the fitted concentration of half-maximal effect
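Infectious HCV cell culture screen: compound-treated cells (1,000/well, pre-plated 4 h) are infected with HCVcc-Cre at roughly 0.5 moi and grown 44 h. Infection is quantified by luciferase signal after 15 min substrate incubation at room temperature.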
HCMV antiviral: human cytomegalovirus inhibition; hit rate 4.5% among 410,000; activity change, negative = inhibition, % at 57.5 µM; AID 1259415; HFF cells, HCMV-luciferase reporter, 72 h; stronger effect = lower value; in the data active = activity change below about -60%; inconclusive = no clear call, values can overlap the other calls; inactive = above about -39%
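Two-dose cell screen: HFF monolayers treated with compounds and infected with luciferase-expressing HCMV at 1 PFU/cell, 72 h at 37C, then lysed for luciferase measurement.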
Lassa entry inh: inhibitors of Lassa virus binding or cell entry. AID 540256. Lassa virus pseudotype entry inhibition, cell reporter. hit rate 1.2% among 300,000. Potency, µM (series often up to 37.9 µM), inactives show top-dose activity change, negative = inhibition, usual class: inhibitors; calls by dose curve; tested in HEK293 cells; note: potency is the fitted concentration of half-maximal effect; nearly all actives have a fitted effect of over 50% in size
Pf growth 48h: inhibits P. falciparum growth in the first generation, 48 h. P. falciparum luciferase growth in erythrocytes, 48 h. hit rate 5.9% among 310,000. Potency, µM (top dose mostly 28.7 µM), without a hit: at the top dose activity change, negative = inhibition, actives largely listed as inhibitors; note: potency is the fitted concentration of half-maximal effect
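Growth was read as firefly luciferase luminescence after a 48 h, 37 C, 5% CO2 exposure of compounds to reporter-bearing P. falciparum cultures (0.1% parasitemia, 2% hematocrit final) in Albumax-supplemented RPMI 1640.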
Pf growth 96h: P. falciparum growth inhibition at 96 hours | P. falciparum luciferase reporter growth, 96 h | Potency, µM (highest dose often 28.7 µM), for the others: at the top dose activity change, negative = inhibition, most hits filed as inhibitors | hit rate 6.9% among 320,000; note: potency is the fitted concentration of half-maximal effect
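Readout is luminescence from an integrated firefly luciferase in P. falciparum. Red cells, 2% hematocrit and 0.05% parasitemia final, were cultured with compound through two parasite generations (96 hours) at 37 C, 5% CO2.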
* = called active by the depositor; ? = inconclusive; / = no result given; [ ] = remark or other dose. Only some compounds are listed: those with a hit (about 14% of all), similar ones and a draw of the others. Unless noted, calls come from the whole dose curve; as a rule, active = well fitted inhibition curve with a large enough effect; inconclusive = small, poorly fitted or top-dose-only effect, or another doubt; inactive = no such curve, though single readings can be large or run the other way. % is set by controls: 0 for no effect and ±100 for the full control effect.

SMILES	MARV entry inh	HCV inhibitor	HCMV antiviral	Lassa entry inh	Pf growth 48h	Pf growth 96h
C#CCOCCOCCOCCNc1nc(N2CCN(C(=O)[C@H]([C@@H](C)O)n3cc(CCCCN)nn3)CC2)nc(N2CCN(C(=O)[C@H](CCCCN)n3cc(CCC(=O)O)nn3)CC2)n1	/	1.9%	34.0	/	-11.6%	84.6%
O=C1CCC(C2CCc3cc(O)ccc3C2)C1 (stereo not drawn)	0.8%	1.1%	1.4	9.0%	/	/
COc1cc2c(c(OC)c1OC)-c1c(cc(OC)c(OC)c1OC)C[C@](C)(O)[C@@H](C)C2	/	18.1%	11.7	/	39.1%	?
CCn1c(=O)n(CC)c2cc(N3CCCC3)c(NC(=O)c3ccc(C)cc3)cc21	/	?	-10.3	/	-4.2%	?
NC(=O)[C@@H]1CC2(CC(c3cccc(NC(=O)COc4ccc(Cl)cc4)c3)=NO2)CN1C(=O)COc1ccc(Cl)cc1 (stereo partly drawn)	/	10µM*	-18.2	/	?	?
COC(=O)Nc1ccc(S(=O)(=O)N2CCCCC2C(=O)NCc2ccco2)cc1 (stereo not drawn)	?	?	-7.0	-15.1%	/	-25.3%
O=C(N/N=C/c1ccc[nH]1)c1ccncc1	9.6%	8.8%	-15.4	28.1%[46.1 µM]	-25.3%	48.6%
CC(NS(=O)(=O)c1ccccc1)C(=O)NCc1ccco1 (stereo not drawn)	16.3%	-0.8%	10.5	-0.4%	0.8%	/
CNc1ncnc2c1cnn2C1CCCCO1 (stereo not drawn)	0.1%	-8.7%	-18.1	6.3%	/	/
COc1ccc(NC(=S)NNc2ccc([N+](=O)[O-])cc2S(=O)(=O)Nc2ccc(C)cc2C)cc1	?	14.1µM*	-65.8*	?	-5.9%	?
O=C1CCC(C(=O)OCC(=O)Nc2ccc(Cl)cc2C(F)(F)F)=NN1	/	7.7%	-19.4	/	/	/
CCc1ccccc1NC(=O)C(Cc1ccccc1)c1nn[nH]n1 (stereo not drawn)	/	-8.5%	63.4	/	4.2%	-14.1%
COc1ccc2[nH]c(S(=O)Cc3ncc(C)c(OC)c3C)nc2n1 (stereo not drawn)	/	/	/	/	9.53µM*	8.49µM*
Cc1cc(-c2ccco2)n2c(nc3ccccc32)c1C#N	-0.3%	?	25.6	-2.0%	11.7µM*	68.7%
Cc1ccc2c(c1)c1c(n2C)C(=O)CCC1	9.8%	3.98µM*	-6.7	5.4%	11.9%	58.5%
COC(=O)c1ccc(C)c(NC(=O)c2ccc(CN3CCc4ccccc4C3)cc2)c1	/	-16.5%	-31.9	/	-7.2%	9.28µM*
O=c1c(Cc2c(F)cccc2Cl)c(O)ccn1CCc1c[nH]c2ccccc12	/	2.1%	2.3	/	?	5.22µM*
O=C(N/N=C/C=C/c1ccccc1)C1CC1c1ccccc1 (stereo not drawn)	?	-18.1%	5.3	0.13µM*	9.9%	-5.1%
CCOC(=O)Cc1csc(NC(=O)CCc2ccc(S(=O)(=O)N3CCOCC3)cc2)n1	-2.2%	-18.1%	25.6	-26.0%	2.62µM*	?
COc1cccc(NC(=O)c2nn(C)c(C(=O)Nc3cccc(OC)c3)c2[N+](=O)[O-])c1	?	?	-12.8	1.2%	33.5%	6.57µM*
COC(=O)Nc1ccc2ccc3c(NC(=O)OC)ccc4ccc1c2c43	2.3%	12.6µM*	-23.3	-1.7%	/	/
CC(=O)NS(=O)(=O)c1ccc(NC(=O)c2ccc3c(c2)OCO3)cc1	/	14.7%	-9.5	/	32.3%	?
CCc1ccc(-c2cc(C)no2)cc1S(=O)(=O)NCc1ccc(OC)cc1	/	/	0.0	-8.4%[46.1 µM]	/	/
CCOc1ccc2[nH]c(=O)c(CN(Cc3cccs3)C(CC)c3nnnn3C(C)(C)CC)cc2c1 (stereo not drawn)	?	10µM*	?	?	0.928µM*	/
COc1ccc(S(=O)(=O)NC(=O)C2(C)CCN2C(=O)CCC2CCCC2)cc1OC (stereo not drawn)	/	/	4.7	/	/	/
Cc1cccc(NC(=S)NC(C)(C)CC(C)(C)C)c1	?	-23.8%	-64.5*	-14.0%[46.1 µM]	5.0%	?
Cc1ccc2ccccc2c1C(O)c1ncc(-c2ccccc2F)[nH]1 (stereo not drawn)	/	/	20.1	/	/	/
Oc1ccccc1Cc1c(O)ccc2ccccc12	/	-5.6%	7.5	/	15.9%	-11.5%
Cn1c(CCn2ccccc2=O)nc2cc(NC(=O)COc3ccccc3)ccc21	/	9.6%	0.0	/	-1.0%	10.4µM*
